Compound activity from PubChem.
CHX counter: counter-screen for Shiga toxin inhibitors: cycloheximide protein synthesis inhibition; cell reporter, cycloheximide protein synthesis inhibition counterscreen; max response, %; actives 12% (n = 300,000); AID 2314; in the data active means max response mostly above about 13%, no sharp cut-off; inactive means mostly below about 14%; further: read at 38.3 µM for the half of the compounds with a filed dose
Pf growth 48h: inhibits P. falciparum growth in the first generation, 48 h. actives 5.9% (n = 310,000). P. falciparum luciferase growth in erythrocytes, 48 h. Potency, µM (titrated, usually from 28.7 µM), most hits filed as inhibitors
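Here the parasites carry a stable luciferase gene and grow inside erythrocytes in Albumax-based RPMI medium with compound for one erythrocytic cycle. Activity is scored as loss of luminescent signal.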
NS1 function inh: influenza NS1 inhibition | actives 0.4% (n = 270,000) | Potency, µM (titrated, usually from 46.1 µM); calls by dose curve; further: actives are rising curves; nearly all actives have a fitted effect of over 50% in size
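Compounds were scored for reversing the slow growth caused by influenza A NS1 in S. cerevisiae, measured by optical density at 600 nm. Assay medium contained 2% galactose at pH 6.0; NS1-free yeast of the same strain were the positive control.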
Shiga inhibitor: inhibitors of Shiga toxin in Vero cells. Vero cells, Shiga toxin protein synthesis inhibition reporter. inhibition, % at 38.7 µM. actives 9.2% (n = 290,000); in the data active means inhibition mostly above about 28%, no sharp cut-off; inactive means mostly below about 43%
Pf growth 96h: P. falciparum growth inhibition at 96 hours; P. falciparum luciferase reporter growth, 96 h; Potency, µM (highest dose often 28.7 µM), actives largely listed as inhibitors; actives 6.9% (n = 320,000); AID 504834
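P. falciparum expressing integrated firefly luciferase grown in erythrocytes (2% hematocrit, 0.05% parasitemia final) with compounds for 96 hours at 37 C, 5% CO2. Growth inhibition read as loss of luminescence after adding luciferase detection reagent.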
Of the large screens only hits and unclear results are named; the others gave an inactive call. The list is not random: actives were taken first. Their share in the collection is about 21%. Unless noted, the call rests on the fitted dose curve; in most records, active means well fitted inhibition curve with a large enough effect; inconclusive means small, poorly fitted or top-dose-only effect, or another doubt; inactive means no such curve, though single readings can be large or run the other way.

Cc1cccc(C(=O)c2c(N)sc3c2CCC(C)C3)c1 (stereo not given)	CHX counter 58.8, Shiga inhibitor 126.1, Pf growth 96h inconclusive
OC(CN1CCCCC1)Cn1c2ccc(Cl)cc2c2cc(Cl)ccc21 (stereo not given)	Pf growth 48h 1.9µM, Pf growth 96h inconclusive
O=C(Nc1csc([N+](=O)[O-])c1)Nc1c(Cl)cccc1Cl	Pf growth 48h inconclusive
Cc1ccc(/C=C\c2nccc3c2[nH]c2ccccc23)cc1	CHX counter 33.2, Pf growth 48h 2.62µM, Pf growth 96h inconclusive
O=C(c1ccc2ccccc2c1)N1CCN(c2ccc([N+](=O)[O-])c(N3CCOCC3)c2)CC1	CHX counter 26.2, Pf growth 48h 7.38µM, Pf growth 96h 8.28µM
Cc1ccc(N2C(=O)C(CC(=O)Nc3cccc(F)c3)N(C3CC3)C2=O)cc1 (stereo not given)	CHX counter 18
O=C(O)c1ccc2c(c1)C(=O)N(c1cccc(S(=O)(=O)Nc3cccc(C(F)(F)F)c3)c1)C2=O	none
Cc1ccc(CSc2nnc(-c3ccncc3)n2C)cc1	none (no result: Pf growth 48h)
CCCCCCCN1CCN=C1N(C)C	Pf growth 48h inconclusive (no result: CHX counter, NS1 function inh, Shiga inhibitor)
COc1ccc(C(=O)C(C)N(C(=O)c2ccc(Cl)cc2Cl)N2C(=O)C3C4C=CC(C4)C3C2=O)cc1 (stereo not given)	Pf growth 48h 7.4µM, Pf growth 96h inconclusive
COc1ccc(/C=N\NC(=O)c2ccccc2OC)cc1COc1ccccc1C	Pf growth 48h 13µM
COC(=O)CNC(=O)COC(=O)/C=C/c1ccccc1[N+](=O)[O-]	none (no result: NS1 function inh)
COc1ccc(-c2cc(-c3ccc(Cl)cc3)n[nH]2)c(O)c1	CHX counter 37.0, Pf growth 48h inconclusive, Shiga inhibitor 92.5
COc1ccc(NC(=O)CN2C(=O)S/C(=C/c3cccn3-c3ccc(C(=O)O)cc3)C2=O)cc1	Pf growth 96h inconclusive
CCOc1cc(/C=N/NC(=O)C(=O)NC)cc(Br)c1O	Pf growth 96h inconclusive
O=C(CSc1nc(N2CCCCC2)nc(N2CCCCC2)n1)Nc1nccs1	none (no result: Pf growth 96h)
CCC(=O)N1CCc2cc(S(=O)(=O)NC(Cc3ccccc3)C(=O)Nc3nccs3)ccc21 (stereo not given)	Pf growth 48h inconclusive, Pf growth 96h inconclusive
CCCc1n[nH]c2c1/C(=N\O)CCC2	Pf growth 96h inconclusive
O=S(=O)(c1ccccc1Br)N(Cc1ccccc1)Cc1ccco1	none (no result: Pf growth 48h, NS1 function inh, Pf growth 96h)
CCN(Cc1ccccc1)C(=O)COC(=O)c1cc(Cl)nc(Cl)c1	none (no result: NS1 function inh)
CCOC(=O)Cc1csc(NS(=O)(=O)c2ccc(F)cc2)n1	none
COc1cccc(C2CC(=O)C3=C(C2)Nc2ccccc2N(C(=O)CCC(=O)O)C3c2ccc(F)cc2)c1 (stereo not given)	none
O=C(COC(=O)C1=COCCO1)Nc1ccc(OC(F)F)cc1	CHX counter 38.0, Shiga inhibitor 53.4 (no result: NS1 function inh)
COc1ccc(OC)c(NC(=O)c2nnn(Cc3ccccc3C)c2N)c1	Pf growth 48h 12µM, Pf growth 96h inconclusive
c1ccc(CN2CCC(Nc3nc(-c4ccccc4)nc4ccccc34)CC2)cc1	Pf growth 48h 8.3µM (no result: Pf growth 96h)
COCCOC(=O)c1c(C)nc(SCC(=O)Nc2ccc(OC)cc2)c(C#N)c1-c1ccco1	none (no result: Pf growth 48h)
CCN(Cc1ccccc1)c1ccc(/C=C(\C#N)c2ccccn2)cc1	CHX counter 56, Shiga inhibitor 98, Pf growth 96h inconclusive
CCC1c2ccc(C)n2CCN1C(=O)Nc1cc(Cl)ccc1OC (stereo not given)	Pf growth 96h inconclusive
Nc1ccc(S(=O)(=O)Nc2nccc(/C=C/c3ccc(Cl)cc3Cl)n2)cc1	Pf growth 48h inconclusive
Cc1c(C(=O)O)oc2ccc3c(c12)C(O)CC(C)(C)O3 (stereo not given)	Pf growth 96h 4.65µM
CCOc1ccc(NS(=O)(=O)c2cc(C(=O)N3CC(C)OC(C)C3)ccc2C)cc1 (stereo not given)	Pf growth 48h inconclusive (no result: CHX counter, NS1 function inh, Shiga inhibitor)
O=C(CSc1ccc(-c2cccs2)nn1)N1CCCCC1	CHX counter 46.3, Shiga inhibitor 52.0
O=[N+]([O-])c1ccc2ncnc(Nc3ccc4c(c3)OCCO4)c2c1	Pf growth 48h 9.3µM, Pf growth 96h inconclusive (no result: NS1 function inh)
Cc1cccc(-c2cccc(-c3cc(=O)oc4cc5c(cc34)OCO5)c2)c1	none (no result: Pf growth 48h, NS1 function inh, Pf growth 96h)
CC(C)CN1C(=O)C(=O)N(CC(=O)NC(C)CCc2ccccc2)C1=O (stereo not given)	none (no result: CHX counter, NS1 function inh, Shiga inhibitor)
C=CCOc1ccc(/C(O)=C2\C(=O)C(=O)N(CCN(C)C)C2c2cccs2)cc1 (stereo not given)	Shiga inhibitor 62
Clc1cccc(N2CCN(Cc3ccc(Br)o3)CC2)c1	none
COc1ccc(C(=O)Nc2cccc(-c3nnc(-c4ccco4)o3)c2)cc1	CHX counter 31 (no result: Pf growth 48h, Pf growth 96h)
Nc1ccc(N2CCN(c3ccc(F)cc3)CC2)cc1	Pf growth 48h inconclusive, Pf growth 96h inconclusive
CCc1ccccc1NC(=O)CN1CCN(CC(=O)Nc2cc(C)ccc2OC)CC1	Pf growth 48h inconclusive
Cc1ccc(CCNC(=O)C2CC(c3ccccc3[N+](=O)[O-])=NO2)cc1 (stereo not given)	Pf growth 96h inconclusive
COc1ccc(-c2cc(=O)c3ccccc3o2)cc1	CHX counter 19, Shiga inhibitor 52, Pf growth 96h inconclusive
O=C(O)c1ccc(NS(=O)(=O)c2ccc(Cl)c(C(=O)Nc3ccccc3[N+](=O)[O-])c2)cc1	none
O=C(Nc1ccccn1)c1cc2ccccc2o1	Pf growth 96h inconclusive
C=CCN(CC=C)C(=O)c1ccc(OC2CCN(C(C)=O)CC2)c(OC)c1	Pf growth 48h inconclusive, Pf growth 96h 2.94µM
O=C(CCCn1c(SCC(=O)Nc2ccccc2C(F)(F)F)nc2ccccc2c1=O)NCC1CCCO1 (stereo not given)	Pf growth 96h inconclusive
O=C(O)CC(NC(=O)CCc1ccccc1)c1ccc(Cl)cc1 (stereo not given)	Pf growth 96h inconclusive
C/C(CC(=O)Nc1cccc(Cl)c1Cl)=N\NC(=O)c1ccccc1C	CHX counter 11.0, Pf growth 48h inconclusive, Pf growth 96h inconclusive
COc1ccc(CCN2CCCn3c2nc2c3c(=O)n(Cc3ccccc3F)c(=O)n2C)cc1OC	Pf growth 48h 2.3µM, Pf growth 96h 2.9µM
O=C(OC1CCOC1=O)c1cccc(S(=O)(=O)Nc2cccc(Cl)c2)c1 (stereo not given)	Pf growth 48h inconclusive, Pf growth 96h inconclusive
O=C(CSc1ncn[nH]1)N1N=C2/C(=C/c3ccccc3)CCCC2C1c1ccccc1 (stereo not given)	Pf growth 48h inconclusive, Pf growth 96h 7.4µM
CCN(CC)C(=O)c1ccc(-c2nnc(OC)c3ccccc23)cc1	none
Cc1ccc2c(c1)-c1c(ssc1=S)C(C)(C)N2C(=O)CSC1=NCCS1	Pf growth 48h inconclusive, Pf growth 96h inconclusive
Cc1nnc(NC(=O)c2ccco2)s1	none
CCn1cnc2c1c(=O)n(CC(=O)NCc1ccccc1)c(=O)n2Cc1ccccc1	Pf growth 48h inconclusive, Pf growth 96h inconclusive (no result: NS1 function inh)
Cc1cc(C)c2nc(C)cc(Nc3ccc(C(=O)N4CCOCC4)cc3)c2c1	Pf growth 48h inconclusive, Pf growth 96h inconclusive
O=C(c1cccc(N2C(=O)C3CC=CCC3C2=O)c1)N1CCN(c2ccccc2)CC1 (stereo not given)	Pf growth 48h 12µM, Pf growth 96h inconclusive
O=C1c2ccccc2C(=O)N1/N=C/c1ccc(O)c(O)c1O	CHX counter 24, Pf growth 48h inconclusive, Shiga inhibitor 55
O=C(CSc1nn(-c2ccccc2)c(=S)s1)Nn1cnnc1	none
CCOC(=O)/C(=N\NC(=O)c1ccccc1)c1ccccc1	none (no result: Pf growth 48h)
CN(C)c1ccc(/C=N/NC(=O)Cn2nnc3ccccc32)cc1	none
CC(C)c1ccc(N=c2c([N+](=O)[O-])nn(-c3ccc4c(c3)OCCO4)n2O)cc1	CHX counter 14, Pf growth 48h 10µM, Pf growth 96h inconclusive
O=C(NCc1nc2ccccc2[nH]1)c1ccccc1F	CHX counter 33.2, Shiga inhibitor 72.0
N#C/C(=C/c1ccc(N2CCOCC2)o1)c1nc2ccccc2[nH]1	CHX counter 34, Shiga inhibitor 58
Cc1cc(C)c(C#N)c(Sc2ccccc2N)n1	CHX counter 31.9, Pf growth 48h inconclusive, Shiga inhibitor 71.7, Pf growth 96h inconclusive (no result: NS1 function inh)
